In PubChem BioAssay (NCI) one finds growth data, which are given here for 16 compounds.

About 83,000 compounds went through this panel and 20% of them were active in at least one assay; those are over-represented in the sample as a whole.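 The endpoint reported here, percent growth, reads 100 for growth as untreated, 0 for no net growth and -100 for all cells dead.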 Unmarked numbers belong to inactive results. Activity calls are given as the source filed them. Rule for the calls: active = growth percent below 10; inactive = the rest.

What all share (experiment): NCI-60 one-dose screen, 48 h (100 = growth as untreated, 0 = no growth, -100 = all killed)
Holding throughout (conditions): 10 µM unless noted

The subject of assay [1] is SR leukemia.
Assay [2] concerns RPMI-8226 leukemia.
In assay [3] the test system is OVCAR-8 ovarian.
The test system of assay [4] is OVCAR-5 ovarian.
The subject of assay [5] is OVCAR-4 ovarian.
The test system of assay [6] is SK-OV-3 ovarian.
The subject of assay [7] is IGROV1 ovarian.
In assay [8] the test system is OVCAR-3 ovarian.
The subject of assay [9] is HS 578T breast.
Assay [10] relates to NCI/ADR-RES ovarian.
For assay [11], the system named is T-47D breast.
The subject of assay [12] is BT-549 breast.
Assay [13] relates to MDA-MB-435 melanoma.
In assay [14] the test system is SW-620 colon.
The subject of assay [15] is MCF7 breast.
In assay [16] the test system is HCT-116 colon.
Assay [17] deals with HCC-2998 colon.
Assay [18] has as its system KM12 colon.

As to `Oc1c(C(Nc2cccc3ccccc23)c2ccccc2)ccc2cccnc12` (stereo not drawn), the growth in assay [1] is 3.7% (active); in assay [2] it was 37.6%; in assay [3] it was 25%; in assay [4], 49.8%; in assay [5], 11.4%; in [6], 49.6%. Moreover, the growth in [7] was 21.5%; in assay [8] it was 22.4%; in assay [9], 63.5%; in assay [10] it was 4.58% (active); in assay [11], 49.1%; in [12], -16.1% (active). Moreover, the growth was 42.3% in assay [13]; 37.6% in assay [14]; 25.8% in assay [15]; 15.6% in assay [16]; 27.5% in assay [17]; 36% in assay [18].
With `CCNCCCn1c2c(c3ccc(Cl)cc3c1=O)C(=O)c1cc(OC)cnc1-2`, the growth in assay [1] was -63.6% (active); in assay [2], -48.8% (active); in assay [3], -30.7% (active); in [4] it was -11.9% (active); in [5] it was 52.2%; in assay [6] it was -11% (active). Besides, the growth was 44.7% in [7]; 39.1% in assay [8]; 58.8% in assay [9]; 35.5% in [10]; 16.6% in assay [11]; 39.8% in assay [12]. Further, the growth in assay [13] was 68.1%; in assay [14] it was -64.5% (active); in assay [15], -64.9% (active); in [16], -95.8% (active); in assay [17], 68%; in assay [18] it was 32.8%.
Turning to `O=c1c2cc(Cl)ccc2oc2ccc(OCCCCCN3CCCCC3)cc12`, the growth was 7.54% (active) in [1]; 38% in assay [2]; 55.1% in assay [3]; 75.4% in assay [4]; 80.6% in [5]; 98.3% in assay [6]. The growth in assay [7] was 72%; in assay [8], 67.1%; in assay [9], 80.5%; in [10], 71%; in assay [11] it was 60.1%; in assay [12], 64.6%. The growth was -24% (active) in assay [13]; 33.7% in [14]; 56.5% in [15]; 11.5% in assay [16]; 74.7% in assay [17]; 65% in assay [18].
Turning to `CCOC(=O)c1ccc(NC(=O)CSC(N)=O)cc1`, the growth was 96.8% in assay [1]; 87.3% in [2]; 100% in assay [3]; 99.1% in assay [4]; 122% in [5]; 128% in assay [6]. Besides, the growth was 92% in [7]; 109% in assay [8]; 105% in [9]; 99.3% in assay [10]; 131% in assay [11]; 93.8% in assay [12]. In addition, the growth in assay [13] was 113%; in assay [14] it was 103%; in [15], 99.3%; in [16], 87.9%; in assay [17] it was 105%; in [18], 111%.
As for `O=C(NO)c1ccc(CNc2cccc3nc(C4CC4)n(-c4ccccc4)c(=O)c23)cc1`, the growth in assay [1] is 1.62% (active); in assay [2], -26.6% (active); in [3], -15.4% (active); in [4], 35.7%; in assay [5], 11.5%; in [6] it was 16%. Besides, the growth in assay [7] is 8.21% (active); in assay [8], 0.886% (active); in [9] it was 39.8%; in assay [10] it was -10.7% (active); in assay [11], 22.9%; in assay [12] it was 64%. Further, the growth in assay [13] was 10.3%; in assay [14] it was 0.537% (active); in assay [15], 27.6%; in assay [16], -22.1% (active); in [17] it was 36%; in assay [18], 8.66% (active).
On to `CCOC(=O)C#Cc1c(C(=O)OCC)nnn1[C@@H]1O[C@H](COC(C)=O)[C@@H](OC(C)=O)[C@H]1OC(C)=O`, for which the growth was 22.8% in assay [1]; 94.8% in assay [2]; 94.1% in assay [3]; 100% in [4]; 104% in [5]; 109% in assay [6]. For the same compound, the growth in assay [7] was 91.5%; in [8] it was 62.1%; in assay [9] it was 96.2%; in [10] it was 104%; in [11] it was 60.2%; in [12], 111%. Besides, the growth in assay [13] is 104%; in assay [14] it was 13.6%; in [15], 41.8%; in assay [16] it was 92.4%; in assay [17] it was 105%; in assay [18] it was 109%.
Turning to `O=C1/C(=C/N2N=C(c3ccc(Cl)cc3)CC2c2ccccc2O)SC(=S)N1c1cccc(C(F)(F)F)c1` (stereo not drawn), the growth in assay [1] is 42%; in assay [2], 25.4%; in [3] it was 59.7%; in [4], 82.3%; in assay [5], 37%; in assay [6], 74%. Besides, the growth in [7] was 43.7%; in assay [8], 54.6%; in assay [9], 71%; in [10], 56.4%; in assay [11], 27.4%; in [12], 71.7%. In addition, the growth in assay [13] is 64.6%; in [14], 64.7%; in assay [15], 15.7%; in assay [16] it was 45.5%; in assay [17], 62.3%; in [18], 38%.
With `CSC1=N/C(=C\c2cccc(OCc3ccc(Cl)cc3)c2)C(=O)N1`, the growth is 80.9% in [1]; 67.7% in assay [2]; 86.1% in assay [3]; 106% in assay [4]; 56.9% in [5]; 98.5% in [6]. Besides, the growth in assay [7] is 86.7%; in assay [8] it was 84.2%; in [9], 104%; in assay [10], 79%; in assay [11] it was 59.4%; in [12], 88.1%. The growth in assay [13] was 80.6%; in assay [14], 88.1%; in assay [15], 83%; in assay [16], 88.8%; in [17] it was 93%; in [18] it was 79.8%.
As to `COc1cnc2c(c1)C(=O)c1c-2n(CCCN2CCCC2)c(=O)c2cc(Cl)ccc12`, the growth in assay [1] was -42.9% (active); in assay [2] it was 20.3%; in [3] it was 26.1%; in assay [4], 64.8%; in [5], 45.4%; in assay [6], 19.6%. Also, the growth in [7] was 39.4%; in assay [8] it was 55%; in assay [9], 49.1%; in assay [10] it was 35.1%; in assay [11], 29.3%; in assay [12], 44.5%. Also, the growth is 61.1% in [13]; -89.4% (active) in [14]; -46.1% (active) in assay [15]; -92.8% (active) in assay [16]; 62.1% in [17]; 42.4% in assay [18].
Turning to `O=C(CC(=O)c1ccccc1F)Nc1ccc([N+](=O)[O-])cc1`, the growth in [1] was 77.7%; in assay [2], 68.4%; in assay [3] it was 97.4%; in assay [4] it was 104%; in [5], 92.8%; in [6] it was 108%. For the same compound, the growth in assay [7] was 97.9%; in [8], 109%; in [9], 110%; in [10], 103%; in assay [11], 82.5%; in assay [12] it was 89.7%. In addition, the growth in [13] was 88.3%; in assay [14], 109%; in assay [15], 81.3%; in assay [16], 90.5%; in assay [17], 103%; in [18], 99.8%.
Take `CC(C)(C)c1nn(-c2ccccc2)c2c1C(=O)CSC(c1ccccc1Cl)N2` (stereo not drawn): the growth in [1] was -13.8% (active); in assay [2], 42.9%; in [3], 35.7%; in assay [4] it was 46.8%; in assay [5], 72.5%; in [6] it was 7.26% (active). Moreover, the growth in assay [7] is 30.3%; in assay [8], 11.3%; in assay [9], 47.5%; in assay [10], 0.0963% (active); in [11] it was 29.3%; in assay [12] it was 44.6%. The growth is -12.4% (active) in assay [13]; 37.1% in assay [14]; 17.1% in [15]; 16.2% in assay [16]; 24.9% in [17]; 32.5% in assay [18].
For `NS(=O)(=O)c1ccc(CCn2c(SCC(=O)N/N=C/c3ccccc3O)nc3ccccc3c2=O)cc1`, the growth was 19.9% in assay [1]; 32.1% in [2]; 36.9% in assay [3]; 69.2% in assay [4]; 83.3% in assay [5]; 59.2% in assay [6]. Further, the growth in assay [7] was 64.4%; in assay [8] it was 23.8%; in assay [9], 37.5%; in assay [10], 92.3%; in assay [11] it was 49.2%; in assay [12], 53.9%. The growth was 3.97% (active) in [13]; 26.1% in assay [14]; 21.7% in assay [15]; 16.9% in assay [16]; 86.8% in assay [17]; 34% in [18].
As to `CSc1ccc(/C=C2\C=C(CC(=O)NCc3ccc(C(=O)c4ccccc4)cc3)c3cc(F)ccc32)cc1`, the growth in assay [1] is 10.3%; in [2], 15.2%; in assay [3], 1.81% (active); in [4], 25.2%; in assay [5], 10.9%; in assay [6] it was -34.4% (active). Also, the growth was 10.3% in [7]; -60.1% (active) in [8]; 2.68% (active) in [9]; -34.6% (active) in [10]; 31.6% in assay [11]; 25.7% in assay [12]. For the same compound, the growth is -47.8% (active) in [13]; 9.98% (active) in assay [14]; -2.9% (active) in assay [15]; -28% (active) in assay [16]; -0.5% (active) in assay [17]; -61.4% (active) in [18].
With `CCOCCNc1ccc(S(=O)(=O)c2ccc(N)cc2)cc1N`, the growth in assay [1] is 115%; in [2], 92.9%; in assay [3] it was 98.7%; in [4], 103%; in assay [5] it was 100%; in assay [6], 105%. In addition, the growth in assay [7] is 114%; in assay [8], 100%; in [9] it was 99%; in assay [10], 100%; in assay [11], 99.8%; in assay [12], 107%. The growth is 105% in assay [13]; 102% in assay [14]; 113% in [15]; 102% in assay [16]; 101% in assay [17]; 99.3% in assay [18].
With `CC1=CC(=O)OC1C/C=C(\C)CCC1[C@@]2(C)CCC[C@@](C)(C(=O)O)C2CC[C@@]1(C)O` (stereo partly drawn), the growth was 33.2% in [1]; 24.3% in [2]; 42.8% in [3]; 111% in [4]; 75.5% in assay [5]; 98.1% in assay [6]. Moreover, the growth was 107% in assay [7]; 56% in [8]; 38.5% in assay [9]; 91.8% in [10]; 87.3% in [11]; 67.3% in assay [12]. Further, the growth in assay [13] was 16.7%; in [14], 32.4%; in assay [15] it was 28.8%; in assay [16] it was 27.9%; in [17], 44%; in [18], 26.4%.
For the compound `CN1C(=O)N(C)C2C1NN=c1s/c(=C\c3ccsc3)c(=O)n12` (stereo not drawn), the growth in [1] is 20.6%; in assay [2], 58%; in [3], 59.5%; in [4] it was 72.6%; in [5], 89.5%; in assay [6] it was 59.7%. The growth in [7] is 46.9%; in assay [8], 14.9%; in [9], 53.9%; in assay [10], 39.8%; in [11] it was 44.3%; in assay [12], 37%. Besides, the growth was -3.38% (active) in assay [13]; 26.6% in assay [14]; 15.2% in assay [15]; 18.5% in assay [16]; 73.7% in assay [17]; 18.9% in [18].
